# Test results from PMC10726135, “HNF4α isoforms regulate the circadian balance between carbohydrate and lipid metabolism in the liver”.
# The full ranking holds about 18,000 sequences; the median of “log2 normalized intensity” is about 0.39, and the highest 2% start at about 6.6. The list comes from a sample in which the highest values are over-represented; it also holds similar and randomly drawn sequences.
# Biological target: T1, HNF4alpha2 (COS-7 nuclear extract) (Homo sapiens, UniProt P41235 1-474)
# T1 sequence: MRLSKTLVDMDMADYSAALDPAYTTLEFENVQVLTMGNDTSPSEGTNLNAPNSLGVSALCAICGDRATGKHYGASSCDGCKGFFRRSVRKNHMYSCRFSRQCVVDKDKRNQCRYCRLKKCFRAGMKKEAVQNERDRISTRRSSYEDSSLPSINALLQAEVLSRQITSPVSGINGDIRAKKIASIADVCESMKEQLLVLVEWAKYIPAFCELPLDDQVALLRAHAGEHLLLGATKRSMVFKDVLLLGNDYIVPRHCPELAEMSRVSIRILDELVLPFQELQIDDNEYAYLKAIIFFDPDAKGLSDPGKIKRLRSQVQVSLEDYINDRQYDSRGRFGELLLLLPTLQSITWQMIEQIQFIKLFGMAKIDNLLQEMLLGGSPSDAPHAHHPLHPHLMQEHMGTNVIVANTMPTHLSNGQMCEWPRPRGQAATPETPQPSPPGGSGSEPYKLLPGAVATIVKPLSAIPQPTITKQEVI
# Assay: protein-binding microarray; COS-7 nuclear extract on double-stranded Agilent 4x180k PBM; binding buffer, salt, pH and temperature not given in the material; high values mean tight binding
# Conditions: chain copies: 2; label: 3' end of strand 1 on the slide; dsDNA, one strand shown
# How it was run: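 Binding signal was defined as the normalized, background-corrected gProcessedSignal reported by Agilent software. It came from nuclear extracts of COS-7 cells transiently transfected with a human HNF4α isoform expression vector, applied to a custom Agilent SurePrint G3 4x180k array. That array held ~44,000 test sequences in quadruplicate as double-stranded ~60-nt oligonucleotides, and bound HNF4α was imaged at 2-µm resolution on an Agilent G2565CA scanner.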
row,Sequence,binding signal
1,GAGAGTTTTCCTTGGCTGTGCTGCCCTTTGGCCTAGGGAGATTAGAGTATCGGTCGA,3.6 log2 normalized intensity
2,TTACCGGTGTGACTTTGGTTGGATTTCTTGGCCTAGGGAGATTAGAGTATCGGTCGA,1.54 log2 normalized intensity
3,AAGGGTCAAGGGTCATTTGTTTTTACAGACGCCTAGGGAGATTAGAGTATCGGTCGA,6.27 log2 normalized intensity
4,GTGAGTGGACTTTGGTCCTGGTCAGACTTGGCCTAGGGAGATTAGAGTATCGGTCGA,5.76 log2 normalized intensity
5,GGCCTTGGGCCACCTGAGACAGTTTATGCCGCCTAGGGAGATTAGAGTATCGGTCGA,-0.994 log2 normalized intensity
6,CCGGTTTGTTCCATGCCACAGAATCGCCCCGCCTAGGGAGATTAGAGTATCGGTCGA,2.6 log2 normalized intensity
7,AATCCCCTTCAAGTCTGAGATGAAGAGGCCGCCTAGGGAGATTAGAGTATCGGTCGA,0.649 log2 normalized intensity
8,AATTCTCATGGAGGACTTTGGCCTTTTGTGGCCTAGGGAGATTAGAGTATCGGTCGA,5.77 log2 normalized intensity
9,CAGATGGATTGATAGACTTATCTCAGCCTGGCCTAGGGAGATTAGAGTATCGGTCGA,-0.761 log2 normalized intensity
10,TGTGAGTCCAGTTGAATGATGGCGAGTGTGGCCTAGGGAGATTAGAGTATCGGTCGA,1.62 log2 normalized intensity
11,AGCCCCACAGAGCAAAGGTCATGCATAGAAGCCTAGGGAGATTAGAGTATCGGTCGA,4.52 log2 normalized intensity
12,CGGGTATGTGGGGCGTGTGTTAGACTTTGGGCCTAGGGAGATTAGAGTATCGGTCGA,4.22 log2 normalized intensity
13,AAACTTATCTTGTGACCTTTGACTCATTATGCCTAGGGAGATTAGAGTATCGGTCGA,6.43 log2 normalized intensity
14,AAGTATCTCGGTCAAACCTTTGACCCTTTAGCCTAGGGAGATTAGAGTATCGGTCGA,6.7 log2 normalized intensity
15,GAGAAAAAGTCAACACTTAGGGTGGATACTGCCTAGGGAGATTAGAGTATCGGTCGA,-0.81 log2 normalized intensity
16,TGTACAGGACCATGTTCTCCTAAAGTGACTGCCTAGGGAGATTAGAGTATCGGTCGA,-0.786 log2 normalized intensity
17,CCTTTCATGTACTGTTCAGTTCCTATTTCAGCCTAGGGAGATTAGAGTATCGGTCGA,1.72 log2 normalized intensity
18,CCTCGAGGCAACCTTTGACCTGGTACTATGGCCTAGGGAGATTAGAGTATCGGTCGA,6.02 log2 normalized intensity
19,GGAGCCCCCTGGGGGAGGTTTCCTGCTGTCGCCTAGGGAGATTAGAGTATCGGTCGA,-0.946 log2 normalized intensity
20,AAAAAAAAAAATTACTGACCCTTGCACTGTGCCTAGGGAGATTAGAGTATCGGTCGA,4.58 log2 normalized intensity
21,CCACCCACACTGCAGCAAAACTTTAGGACTGCCTAGGGAGATTAGAGTATCGGTCGA,0.141 log2 normalized intensity
22,GGCTTCTGGACTATGCCTTGAACTTTAAGGGCCTAGGGAGATTAGAGTATCGGTCGA,2.21 log2 normalized intensity

row,Sequence,binding signal
1,CTTTGCCCCCAGCCTCTCACAGTAGCCCAGGCCTAGGGAGATTAGAGTATCGGTCGA,4.6 log2 normalized intensity
2,GGATTTTTTCTTGGACTTTGGTCATCCTTTGCCTAGGGAGATTAGAGTATCGGTCGA,6.83 log2 normalized intensity
3,GGACTGTGACCCCACCTCTCAGACAGAGCTGCCTAGGGAGATTAGAGTATCGGTCGA,2.75 log2 normalized intensity
4,GTTATCTATGGAACATGGACTTTGAACCTCGCCTAGGGAGATTAGAGTATCGGTCGA,10.3 log2 normalized intensity
5,TGGGTTCTTGCCCTTTGGTCTGGAACACAGGCCTAGGGAGATTAGAGTATCGGTCGA,3.31 log2 normalized intensity
6,TTGGCTAAAGTCCAAATTCCTTGGAATACAGCCTAGGGAGATTAGAGTATCGGTCGA,3.12 log2 normalized intensity
7,AGTTGGAAAATATTTCTCTGAACTTTGACCGCCTAGGGAGATTAGAGTATCGGTCGA,8.41 log2 normalized intensity
8,TGAGAATCTGACCTTTGGTTAACTTCTTAAGCCTAGGGAGATTAGAGTATCGGTCGA,4.02 log2 normalized intensity
9,CCATTTTGGACTTTGACCTCCAAAATTATAGCCTAGGGAGATTAGAGTATCGGTCGA,10.4 log2 normalized intensity
10,GGAATGACCTTTGATATTTGTGCCTAGTGGGCCTAGGGAGATTAGAGTATCGGTCGA,4.8 log2 normalized intensity
11,TGCAGCAAAACTTTAGGACTTTGAACCTTGGCCTAGGGAGATTAGAGTATCGGTCGA,8.63 log2 normalized intensity
12,TTAGCTATCAGTGTTGACCTCTGGACCTCAGCCTAGGGAGATTAGAGTATCGGTCGA,6.97 log2 normalized intensity
13,TGTGGGCCTCACACCCTCTAGGGTAGATAAGCCTAGGGAGATTAGAGTATCGGTCGA,-0.451 log2 normalized intensity
14,CTGACAAGTATCTCGGTCAAACCTTTGACCGCCTAGGGAGATTAGAGTATCGGTCGA,5.77 log2 normalized intensity
15,ATACTTTCAGCTAGCTGAGTGAGTAGGTTCGCCTAGGGAGATTAGAGTATCGGTCGA,1.31 log2 normalized intensity
16,CTGGACTTTGGCTGCAAAATTTGAACAAAAGCCTAGGGAGATTAGAGTATCGGTCGA,1.55 log2 normalized intensity
17,CTTTGAGAAAGCAAAGTCCCTGGGGACAGGGCCTAGGGAGATTAGAGTATCGGTCGA,-0.0595 log2 normalized intensity
18,TATGACCAGTGTGTTGTGCTGACCTCCTGTGCCTAGGGAGATTAGAGTATCGGTCGA,3.19 log2 normalized intensity
19,TTCTGTTCAATGGTGCTTTTGATATTGTTGGCCTAGGGAGATTAGAGTATCGGTCGA,2.06 log2 normalized intensity
20,TAAGTCACTGGGCTGATGACCTTTGACTGAGCCTAGGGAGATTAGAGTATCGGTCGA,7.08 log2 normalized intensity
21,GTCTGATCTTCCTGAGGAGAGCAAAGATCAGCCTAGGGAGATTAGAGTATCGGTCGA,2.54 log2 normalized intensity
